Hits are enriched below; roughly 8.9% of the tested compounds scored in any of these assays.
NPSR antagonist – qHTS Assay for Antagonists of the Neuropeptide S Receptor: cAMP Signal Transduction. Q6W5P4. CHO-NPSR cells, cAMP TR-FRET, antagonist mode. Potency, µM (top dose mostly 38.3 µM), inactives show top-dose activity change, negative = inhibition, usual class: inhibitors. 220,000 compounds, 1% hits. AID 1461, 2008; further: potency means the concentration at half of the fitted maximal effect; nearly all actives have a fitted effect of over 50% in size
HPGD inh – qHTS Assay for Inhibitors of HPGD (15-Hydroxyprostaglandin Dehydrogenase) | Potency, µM, without a hit: top-dose activity change, negative = inhibition, actives largely listed as inhibitors | AID 894, 2007 | 150,000 compounds, 4.3% hits | purified HPGD, NADH fluorescence kinetic, PGE2 substrate; active means well fitted inhibition curve with a large enough effect, not every such curve was filed as active; inconclusive means small, poorly fitted or top-dose-only effect, or another doubt; inactive means no such curve, though single readings can be large or run the other way; further: potency means the concentration at half of the fitted maximal effect
Target sequence (P15428 whole entry, looked up): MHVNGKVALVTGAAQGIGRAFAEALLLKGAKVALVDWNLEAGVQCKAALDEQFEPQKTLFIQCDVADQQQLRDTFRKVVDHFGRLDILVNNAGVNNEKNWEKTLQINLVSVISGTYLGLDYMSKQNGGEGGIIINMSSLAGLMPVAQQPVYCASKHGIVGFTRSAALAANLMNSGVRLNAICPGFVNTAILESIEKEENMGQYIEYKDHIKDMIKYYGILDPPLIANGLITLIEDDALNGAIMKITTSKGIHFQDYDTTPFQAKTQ
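NADH formation kinetics: reaction with 30 uM PGE2 and 1 mM NAD+ (final), 20 nM enzyme, Tris-HCl pH 8 with Tween 20, after 15 min compound preincubation at room temperature. Fluorescence change, last versus first of five reads.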
IMPase Li inh – qHTS Assay for Identifying the Cell-Membrane Permeable IMPase Inhibitors: Potentiation with Lithium. Potency, µM (top dose mostly 59.4 µM), without a hit: at the highest dose activity, negative = IMPase inhibition, most hits filed as inhibitors. CHO-M1 cells, IP1 TR-FRET (IP-One), carbachol + lithium. 210,000 compounds, 0.35% hits;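 further: IP1 builds up when IMPase is blocked and the TR-FRET signal falls; potency means the concentration at half of the fitted maximal effect; plate controls were basal vehicle for no effect and high inhibitor control for full effect; nearly all actives have a fitted effect of over 50% in size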
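Concentration–response in CHO-M1 cells, lithium-potentiated; 30 min at 37C. IP1 detected by competitive TR-FRET after 10 min lysis at RT. Hill-fitted AC50.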
IMPase cell inh – qHTS Assay for Identifying the Cell-Membrane Permeable IMPase Inhibitors; CHO-M1 cells, IP1 accumulation, HTRF TR-FRET ratio; Inositol monophosphatase 1 (Rattus norvegicus), P97697; 120,000 tested, under 10 active; inhibition (IP1 accumulation), % at 46.1 µM; active means well fitted curve in the direction sought with a large enough effect in the signal ratio, not every such curve was filed as active; inconclusive means small, poorly fitted or top-dose-only effect, or a change in a side signal; inactive means no such curve, though single readings can be large or run the other way; the % refers to the signal ratio;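 further: cells stimulated with carbachol in lithium chloride buffer; plate controls were DMSO basal wells for no effect and reference inhibitor wells for full effect; higher means more IMPase inhibition seen as more IP1 and lower FRET ratio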
Target sequence (P97697 whole entry, looked up): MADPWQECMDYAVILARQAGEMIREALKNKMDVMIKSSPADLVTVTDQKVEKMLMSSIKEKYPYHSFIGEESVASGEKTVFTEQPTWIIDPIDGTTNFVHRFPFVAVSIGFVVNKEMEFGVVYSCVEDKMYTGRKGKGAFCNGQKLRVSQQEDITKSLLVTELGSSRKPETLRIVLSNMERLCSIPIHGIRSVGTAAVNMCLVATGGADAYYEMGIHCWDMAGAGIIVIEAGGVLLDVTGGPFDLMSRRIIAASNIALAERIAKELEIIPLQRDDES
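CHO-M1 cells (CHO stably expressing M1 receptor), compound up to 46 uM final, stimulated with carbachol (50 uM as added) in buffer with 50mM LiCl, pH 7.4, 30 min at 37C. Cytosolic IP1 read by TR-FRET; AC50 from Hill fits.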
ALOX12 inhib – qHTS Assay for Inhibitors of 12-hLO (12-human lipoxygenase); Polyunsaturated fatty acid lipoxygenase ALOX12 (Homo sapiens), P18054; purified 12-hLO, xylenol orange hydroperoxide absorbance; Potency, µM (titrated, usually from 57.1 µM), without a hit: top-dose activity change, negative = inhibition, actives largely listed as inhibitors; 150,000 compounds, 0.12% hits; AID 1452, 2008; further: potency means the concentration at half of the fitted maximal effect; nearly all actives have a fitted effect of over 55% in size
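Purified human 12hLO (150 nM), preincubated 15 min with compound, then 40 uM arachidonic acid for 30 min, room temperature, Hepes pH 7.0 with 0.01% Triton X-100. Hydroperoxide detected by ferrous iron/xylenol orange; 573/405 nm absorbance ratio gives reaction progress.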
ALDH1A1 inh – qHTS Assay for Inhibitors of Aldehyde Dehydrogenase 1 (ALDH1A1) | Aldehyde dehydrogenase 1A1 (Homo sapiens), P00352 | Purified ALDH1A1, NADH fluorescence, propionaldehyde substrate | Potency, µM (doses to about 75.3 µM), for inactives: at the highest dose activity, negative = inhibition, hits mostly inhibitors | 220,000 compounds, 7.3% hits | AID 1030, 2008; active means well fitted inhibition curve with a large enough effect, not every such curve was filed as active; inconclusive means small, poorly fitted or top-dose-only effect, or another doubt; inactive means no such curve, though single readings can be large or run the other way;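 further: potency means the concentration at half of the fitted maximal effect; plate controls were no enzyme wells and a reference inhibitor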
* hit, by the source's call; ? = inconclusive; nt = no result given; [ ] = another dose, or the depositor's remark. Unless noted, the call rests on the fitted dose curve; in most records, active means well fitted curve in the direction sought with a large enough effect; inconclusive means small, poorly fitted or top-dose-only effect, or another doubt; inactive means no such curve, though single readings can be large; an effect the other way counts as inactive or inconclusive. Unless noted, on the % scale 0 is the no-effect control and ±100 the full control effect.

SMILES	NPSR antagonist	HPGD inh	IMPase Li inh	IMPase cell inh	ALOX12 inhib	ALDH1A1 inh
CC1=C(C(=O)Nc2cc(C)ccc2C)C(c2cccs2)NC(=S)N1 (stereo unspecified)	-13.0%[46.1 µM]	-1.1%	3.6%[38.3 µM]	-1.2	2.8%	5.62µM*
Cc1cc(C(=O)CN2C(=O)CCC2=O)c(C)n1Cc1ccccc1	-1.1%[46.1 µM]	-9.8%	-9.0%[38.3 µM]	12.1	1.1%	7.08µM*
CCn1c(SCC(=O)Nc2ccc(OC)cc2)nc2nc3c(cc2c1=O)CCCC3	-35.2%	nt	nt	nt	nt	nt
CCN(CC)C(=O)c1ccc(/C=C/c2c[nH]c3ccccc23)[n+](C)c1	-35.0%	-6.8%	31.1%	nt	-10.2%	-8.7%
CCN(CC)C(=O)Cn1cnc2ccccc2c1=O	-5.3%[46.1 µM]	-8.1%	12.3%	3.6	4.4%	1.0%
Cc1nn(-c2ccccc2)c(C)c1P(=O)(c1ccccc1)N(C)C (stereo unspecified)	-2.3%[46.1 µM]	3.7%	-5.5%[38.3 µM]	12.0	0.7%	9.4%
COc1cc(OC)c(/C=N/NC(=O)c2ccncc2)cc1Br	6.3%	nt	0.0%	nt	nt	?
N#CC(c1ccc(F)cc1)c1ccc(C(=O)c2ccccc2)cc1 (stereo unspecified)	16.4%[46.1 µM]	14.1µM*	14.2%[38.3 µM]	1.6	9.0%	-39.4%
CCCCCCCN(C(=O)CCl)c1ccccc1C	-17.7%	-4.3%	3.6%	14.1	-3.9%	0.501µM*
N#CC1=C2SCN(c3ccccc3)CN2C(=O)CC1c1c(Cl)cccc1Cl (stereo unspecified)	-12.1%[46.1 µM]	7.94µM*	15.9%[38.3 µM]	4.3	28.2µM*	3.16µM*
CN1CCC/C1=C1/C(=O)N(c2ccccc2)N=C1NC(=O)Nc1cccc(Cl)c1	-16.7%	nt	1.4%	nt	nt	-0.8%
Cc1ccc(OCCn2cc(/C=C(\C#N)C(=O)NCC3CCCO3)c3ccccc32)cc1 (stereo unspecified)	-15.4%	-17.3%	7.1%	nt	-2.3%	-14.6%
CC1=N/C(=C\c2ccc([N+](=O)[O-])cc2)C(=O)N1c1cc(Cl)ccc1C	-21.9%[46.1 µM]	-21.4%	-8.4%[38.3 µM]	3.3	3.8%	11.2µM*
O=C1CC(c2c(F)cccc2Cl)C2=C(COC2=O)N1 (stereo unspecified)	-5.3%[46.1 µM]	-4.0%	31.6%[38.3 µM]	10.6[1.84 µM]	-1.8%	?
Cc1ccccc1-c1cc2nc(-c3ccc([N+](=O)[O-])cc3)cc(=O)n2[nH]1	-0.8%	nt	5.0%	nt	nt	-5.8%
NC(=O)c1c(NC(NC(=O)c2ccco2)(C(F)(F)F)C(F)(F)F)sc2c1CCCC2	0.3%[46.1 µM]	-5.5%	20.6%[38.3 µM]	6.9	-11.5%	31.6µM*
O=C(CN(C(=O)CCNC(=O)c1ccco1)c1ccccc1)NC1CCCC1	1.4%[46.1 µM]	-10.8%	19.4%[38.3 µM]	5.6	2.6%	-5.4%
O=C(COc1ccccc1CNCc1ccccc1)Nc1ccccc1	-4.9%[46.1 µM]	-0.7%	26.6%[38.3 µM]	5.6	-9.6%	5.8%
CCOc1ccc(C(=O)Nc2cccc3ncccc23)cc1Br	0.8%	nt	-9.6%	nt	nt	-4.9%
CCCSC1=C(C#N)C2(CCCCC2)C(C#N)=C(N)N1	22.3%	nt	22.2%	nt	nt	2µM*
COC(=O)CSC1=C(C#N)C(c2cccc(OC)c2)CC(=O)N1 (stereo unspecified)	-7.8%[46.1 µM]	-14.1%	0.3%[38.3 µM]	3.7	0.6%	6.7%
N#Cc1c(-c2cccs2)cc(-c2ccccn2)nc1N	-16.9%[46.1 µM]	?	?	-0.2	-16.9%	?
CCOC(=O)C(CSCC(=O)c1ccc(Cl)cc1Cl)NC(=O)OC(C)(C)C (stereo unspecified)	-19.5%[46.1 µM]	?	31.6%[38.3 µM]	2.8	?	7.94µM*
O=Cc1ccc(C(=O)O)cc1	nt	-10.4%	-14.8%	nt	-0.7%	22.4µM*

Source: PubChem
